MITF act – increases MITF-driven TRPM1 promoter luciferase signal; AID 588334; activation, % at 12.5 µM; SK-MEL-5 TRPM1-promoter luciferase, 24 h; % of positive control, neutral wells = 0; actives 0.75% (n = 300,000);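 active means mean activation of at least 80% with every replicate also reaching 80%; inconclusive means mean reaches 80% but some replicate falls short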
esBAF inh – SWI/SNF esBAF complex inhibition; mouse ES cells, Bmi1-luciferase knock-in reporter, 24 h; 100% = twice the neutral-well signal; reporter increase, % at 12.5 µM; actives 2% (n = 350,000); in the data active means activation above about 40%; inconclusive means no clear call, values can overlap the other calls;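 further: a rise in the Bmi1 reporter signal indicates esBAF inhibition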
Wnt bcat act – activates Wnt/beta-catenin signaling in a reporter cell assay. AID 743398. actives 1.2% (n = 300,000). activator, plate reader. activation, % at 9.35 µM; in the data active means activation above about 30%, passing the limit was not always enough; inconclusive means no clear call, values can overlap the other calls
HSF1 inhib – HSF1 inhibition. actives 0.77% (n = 300,000). activity change, negative = inhibition, % at 7.5 µM (by protocol). NIH3T3-HGL HSE-luciferase, MG132-induced, luminescence 8 h; hits give low values;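 active means more than half of replicate wells show activity change below -50%, luminescence cut by over half; inconclusive means some wells, but at most half, below -50%; inactive means no replicate well below -50%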;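 further: luciferase reports HSF-1 transcriptional activity via heat shock element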
HSF1 activator – increases HSF-1 driven luciferase reporter signal; activation, % at 9 µM; AID 504408; NIH3T3-HGL HSF-1 luciferase reporter, MG132, 8 h; 100% = twice DMSO control signal; actives 1.7% (n = 300,000);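 active means mean replicate activation of at least 50% with a set share of replicates each reaching 50%; inconclusive means only one of those two conditions met; inactive means mean below 50% and too few replicates reaching it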
Numbers stand for hits; 0 = inactive; ? = inconclusive; - = not tested or not shown; ! = a repeat was not active. In the library only some 3.8% were active in any assay of this set; here they are far more common.

SMILES | MITF act | esBAF inh | Wnt bcat act | HSF1 inhib | HSF1 activator
O=C(N/N=C/c1cccc(C(F)(F)F)c1)c1ccc(O)cc1 | 0 | - | 0 | -74 | 0
COC(=O)C(Cc1ccc(OC(=O)c2ccccc2C)cc1)N1Cc2ccccc2C1=O (stereo not drawn) | 0 | - | - | 0 | 0
Cc1ccc(CNC(=O)C2CC(c3cccc([N+](=O)[O-])c3)=NO2)cc1 (stereo not drawn) | 0 | 0 | 0 | 0 | 0
COc1ccc(-c2nc3n(c2C)Cc2ccccc2-3)cc1 | - | - | 46 | 0 | 0
CCCCCc1ccc(-c2ccc(OC)cc2)nc1 | 97 | 98 | 0 | 0 | 0
Cc1ccc(C)c(N2CCN(c3ncnc4c3cnn4-c3ccccc3)CC2)c1 | 0 | 0 | 0 | - | -
CCOC(=O)C(Nc1ccc2ccccc2c1)C(=O)OCC | 0 | - | 0 | 0 | 59
CCc1ccc(NC(=O)c2ccc3ncsc3c2)cc1 | - | - | - | 0 | 0
COc1ccc(/C(N)=N/OC(=O)CSc2ccccc2)cc1 | 0 | - | - | 0 | 0
CCOC(=O)C1C(=O)OC(C)(C)C1C(C)C(=O)c1ccc(C)cc1C (stereo not drawn) | 0 | - | 0 | 0 | 56
O=C(C[C@H]1CC[C@H]2[C@@H](COC[C@H](O)CN2C(=O)c2cccnc2)O1)NCc1ccccc1 | - | 0 | - | - | -
COCC(=O)Nc1ccc2c(c1)OC[C@@H](C)N(C(=O)NC(C)C)C[C@H](C)[C@@H](OC)CN(C)C2=O | - | 0 | - | - | -
CC(C)(C)NC(=O)C(c1cccs1)N(Cc1cccs1)C(=O)c1ccc(CN2CCOCC2)o1 (stereo not drawn) | 0 | - | 0 | 0 | 0
Cc1nc(SCC(=O)c2cccs2)c2oc3ccccc3c2n1 | - | - | 71.3 | 0 | 50.8
C[C@@H]1CN([C@H](C)CO)C(=O)c2cccc(NC(=O)c3ccncc3)c2O[C@@H]1CN(C)Cc1ccc(C(=O)Nc2ccccc2N)cc1 | - | 0 | - | - | -
O=C(NCc1cc(F)ccc1F)C1CCC(=O)N(C2CCCCCC2)C1 (stereo not drawn) | 0 | 48 | 0 | 0 | 0
Cc1cc(OCc2nc3ccccc3s2)ccc1N | - | 0 | 41 | 0 | 0
Cc1ccc(S(=O)(=O)Nc2ccc3c(c2)C(=O)N([C@H](C)CO)C[C@@H](C)[C@H](CN(C)C(=O)Nc2cccc4ccccc24)O3)cc1 | - | 0 | - | - | -
O=C(Cc1ccccc1)Nc1ccc(N2CCCC2)cc1 | 0 | 0 | 0 | 0 | 0
c1ccc(-n2ncc3c(N4CCC5(CC4)OCCO5)ncnc32)cc1 | 93 | 55 | - | 0 | 0
CC(C)NC(=O)N(C)C[C@@H]1Oc2ccc(NC(=O)Nc3ccc(F)cc3)cc2CC(=O)N([C@@H](C)CO)C[C@@H]1C | - | 0 | - | - | -
CCOC(=O)c1c(NC(=O)CSc2nnc(CNc3ccc(Cl)cc3)o2)sc(C)c1C | 0 | 0 | - | 0 | 67.1
COc1ccc2oc(C(=O)C3CC3)c(N)c2c1 | 0 | 67 | 0 | 0 | 0
C[C@H]1CN([C@@H](C)CO)C(=O)Cc2cc(NC(=O)C3CCCCC3)ccc2O[C@H]1CN(C)C(=O)Nc1ccc2c(c1)OCO2 | - | 0 | - | - | -
OC1c2cc(Br)ccc2N=C2CCCCCN21 (stereo not drawn) | - | 44 | 0 | - | -
SMILES | MITF act | esBAF inh | Wnt bcat act | HSF1 inhib | HSF1 activator
COc1ccc(S(=O)(=O)Nc2ccc3c(c2)CC(=O)N([C@@H](C)CO)C[C@H](C)[C@H](CN(C)CC2CC2)O3)cc1 | - | 0 | - | - | -
C(=N\Nc1ncnc2ccccc12)/c1ccccc1 | 0 | 70 | 0 | 0 | 0
O=C(NCCCn1ccnc1)/C(=C/c1ccco1)NC(=O)c1ccccc1 | 0 | 0 | 0 | 0 | 62
c1ccc(N=Nc2ccc3cccccc2-3)cc1 | - | - | 0 | 0 | 75
O=C(C[C@H]1C[C@@H]2c3cc(NC(=O)C4CCOCC4)ccc3O[C@@H]2[C@H](CO)O1)NCc1ccc(Oc2ccccc2)cc1 | - | 0 | - | - | -
O=C(C[C@@H]1C[C@@H]2c3cc(NC(=O)CC4CC4)ccc3O[C@@H]2[C@H](CO)O1)NCCc1ccccc1 | - | 0 | - | - | -
C/C=C/c1ccc2c(c1)O[C@H](CN(C)C(=O)CC)[C@@H](C)CN([C@H](C)CO)S2(=O)=O | - | 0 | - | - | -
Cc1ccc(SCCSc2nc(N)cc(=O)[nH]2)cc1 | - | 0 | 0 | 0 | 0
CCS(=O)(=O)Nc1ccc2c(c1)C(=O)N(C)C[C@H](OC)[C@H](C)CN(Cc1ccccn1)[C@H](C)CO2 | - | 0 | - | - | -
COc1ccc(-n2nnc3c(SC(C(C)=O)C(=O)N(C)C)ncnc32)cc1 (stereo not drawn) | 0 | 0 | 0 | 0 | 0
COC(=O)Nc1ccc(S(=O)(=O)N2CCC(C(=O)N3CCCC(C)C3)CC2)cc1 (stereo not drawn) | 0 | 0 | 0 | 0 | 69
Cc1ccc(SCCC(=O)N2CCC(C(N)=O)CC2)cc1 | 0 | 0 | 0 | 0 | 0
O=c1c2ccccc2nc2c3ccccc3c(NCc3cccnc3)nn12 | 0 | - | 0 | 0 | 0
CC1(C)Nc2ccccc2C(=O)N1c1ccc(Br)cc1 | - | - | 66 | 0 | 0
C[C@H](CO)N1C[C@H](C)[C@@H](CN(C)C(=O)Nc2ccc(F)cc2)OCCCC[C@H](C)Oc2ccc(NC(=O)Nc3ccc4c(c3)OCO4)cc2C1=O | - | 50 | - | - | -
C[C@H]1CN([C@@H](C)CO)C(=O)c2cccc(NC(=O)C3CCCCC3)c2O[C@@H]1CN(C)S(=O)(=O)c1ccc(Cl)cc1 | - | 0 | - | - | -
CCCC(=O)Nc1ccc2c(c1)C(=O)N(C)C[C@@H](OC)[C@@H](C)CN(C(=O)CC1CC1)[C@@H](C)CO2 | - | 0 | - | - | -
OC1c2cc(Br)ccc2N=C2CCCN21 (stereo not drawn) | 0 | 0 | 0 | 0 | 0
CC(C)C(=O)Nc1nc2cc3c(cc2s1)OCO3 | - | 68.0 | 0 | 0 | 0
Nc1c(-c2ccc(Cl)cc2)cnn1-c1ccccc1 | 92 | 0 | ? | 0 | 0
CCOC(=O)C1CCN(S(=O)(=O)c2cccc3nonc23)CC1 | 0 | 0 | 0 | 0 | 0
CCc1ccc(-c2csc(NC(=O)C3=COCCO3)n2)cc1 | 82 | 75 | ? | - | -
CCn1cc([N+](=O)[O-])c(C(=O)Nc2nc(-c3ccc(C)cc3)c(C)s2)n1 | 0 | 0 | 0 | 0 | 0
CO[C@@H]1CN(C)C(=O)c2ccc(NC(=O)Nc3ccc4c(c3)OCO4)cc2OC[C@H](C)NC[C@@H]1C | - | 60 | - | - | -
COc1cccc(C2Nc3ccccc3C(=O)N2c2ccc(F)cc2)c1O (stereo not drawn) | 101 | ? | 0 | 0 | 67
SMILES | MITF act | esBAF inh | Wnt bcat act | HSF1 inhib | HSF1 activator
Cc1nc(C)c(-c2csc(Nc3ccc(F)cc3)n2)s1 | 0 | - | 34 | 0 | 65
O=C(N[C@H]1CC[C@H](CCn2cc(C3CC3)nn2)O[C@H]1CO)c1cccnc1 | - | 0 | - | - | -
OCCCN=c1cc(-c2ccccc2)oc2ccc(Cl)cc12 | 0 | 72 | - | 0 | ?
C[C@H](CO)N1C[C@H](C)[C@@H](CN(C)S(=O)(=O)c2cccs2)Oc2ccc(NC(=O)CCCCCC(=O)Nc3ccccc3N)cc2C1=O | - | 0 | - | - | -
Cc1ccc(OCc2cc(C(=O)NCCc3cccnc3)no2)cc1C | 0 | 58 | 0 | 0 | 0
CCN1CCN(c2ccc(NC(=O)c3ccc4c(c3)OCO4)cc2)CC1 | 0 | 0 | 46.9 | 0 | 0
C[C@H]1CN([C@@H](C)CO)C(=O)c2cc(C#CC3CCCCC3)cnc2O[C@H]1CN(C)CC1CC1 | - | 0 | - | - | -
C[C@@H]1CN([C@H](C)CO)S(=O)(=O)c2ccc(-c3cccnc3)cc2O[C@@H]1CN(C)C(=O)NC1CCCC1 | - | 0 | - | - | -
COC(=O)c1ccc(NC(=O)c2ccc(OC(C)=O)c(OC)c2)cc1 | 0 | 50 | 0 | 0 | 0
Cc1ccc(OCC(=O)Nc2ccc(O)c(-c3nc4ccccc4o3)c2)cc1 | 0 | 54.1 | 0 | 0 | 0
CN(C)c1cc(Nc2ccc(O)cc2)c([N+](=O)[O-])c2nonc12 | 0 | - | 0 | 0 | 0

Compound activity (PubChem)
